# Experimental data: the supplement of paper PMC8728848
# Shown is part of a subset that was picked to be rich in the strongest signals.
# B1: Surfactant Protein D (Human); Neck + Carbohydrate Recognition Domain (NCRD) (Homo sapiens) (protein)
# chain: MLLFLLSALVLLTQPLGYLEAEMKTYSHRTMPSACTLVMCSSVESGLPGRDRDGREGPRGEKGDPGLPGAAGQAGMPGQAGPVGPKGDNGSVGEPGPKGDTGPSGPPGPPGVPGPAGREGALGKQGNIGPQGKPGPKGEAGPKGEVGAPGMQGSAGARGLAGPKGERGVPGERGVPGNTGAAGSAGAMGPQGSPGARGPPGLKGDKGIPGDKGAKGESGLPDVASLRQQVEALQGQVQHLQAAFSQYKKVELFPNGQSVGEKIFKTAQFVKPFTEAQLLCTQAGGQLASPRSAAENAALQQLVVAKNEAAFLSMTDSKTEGKFTYPTGESLVYSNWAPGEPNDDGGSEDCVEIFTNGKWNDVACGEKRLVVCEF
# How the values were obtained:
# Test in all cases: glycan array binding signal (z-score within array); higher = stronger binding
# Conditions in all cases: glycan notation: IUPAC condensed, linker removed; mutation: R343V
# Fuc(a1-2)Gal(b1-4)Glc6S = target: Fuc(a1-2)Gal(b1-4)Glc6S
# Summary of the method: (§1)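 The Consortium for Functional Glycomics database supplied 3228 glycan arrays, of which those lacking an available protein sequence were dropped. The binding signal, a within-array Z-score, was averaged across arrays of the same protein sequence and across linkers. Negative scores can be read as non-binding.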
# [1] = target: Fuc(a1-2)Gal(b1-4)GlcNAc(b1-3)Gal(b1-4)GlcNAc
# Summary of the method: as §1
# [2] = target: Fuc(a1-2)Gal6S(b1-4)Glc6S
# Summary of the method: as §1
# [3] = target: Fuc(a1-2)[Gal(a1-3)]Gal(b1-4)GlcNAc
# Summary of the method: as §1
# [4] = target: Fuc(a1-2)[GalNAc(a1-3)]Gal(b1-3)GlcNAc
# Summary of the method: as §1
# Fuc(a1-3)GlcNAc = target: Fuc(a1-3)GlcNAc
# Summary of the method: as §1
# Gal(b1-3)Gal(b1-4)GlcNAc = target: Gal(b1-3)Gal(b1-4)GlcNAc
# Summary of the method: as §1
# [5] = target: Gal(b1-3)GalNAc(b1-4)Gal(b1-4)Glc
# Summary of the method: as §1
# [6] = target: Gal(b1-3)[Fuc(a1-4)]GlcNAc(b1-3)Gal(b1-4)[Fuc(a1-3)]GlcNAc
# Summary of the method: as §1
# [7] = target: Gal(b1-3)[Neu5Ac(a2-6)]GlcNAc(b1-6)Gal(b1-4)Glc
# Summary of the method: as §1
# [8] = target: Gal(b1-4)GlcNAc(b1-6)GalNAc
# Summary of the method: as §1
# Gal3S(b1-4)Glc6S = target: Gal3S(b1-4)Glc6S
# Summary of the method: as §1
# Gal3S6S(b1-4)GlcNAc6S = target: Gal3S6S(b1-4)GlcNAc6S
# Summary of the method: as §1
# GlcA(b1-6)Gal = target: GlcA(b1-6)Gal
# Summary of the method: as §1
# [9] = target: GlcNAc(b1-2)Man(a1-3)[GlcNAc(b1-2)Man(a1-6)]Man(b1-4)GlcNAc(b1-4)GlcNAc
# Summary of the method: as §1
# [10] = target: GlcNAc(b1-3)Gal(b1-3)GalNAc
# Summary of the method: as §1
# [11] = target: GlcNAc(b1-3)[GlcNAc(b1-4)][GlcNAc(b1-6)]GlcNAc
# Summary of the method: as §1
# [12] = target: GlcNAc(b1-4)Gal(b1-4)GlcNAc
# Summary of the method: as §1
# [13] = target: GlcNAc(b1-4)[GlcNAc(b1-6)]GalNAc
# Summary of the method: as §1
# Kdn(a2-3)Gal(b1-3)GlcNAc = target: Kdn(a2-3)Gal(b1-3)GlcNAc
# Summary of the method: as §1
# [14] = target: Man(a1-2)Man(a1-3)[Man(a1-6)]Man(a1-6)[Man(a1-2)Man(a1-3)]Man(b1-4)GlcNAc(b1-4)GlcNAc
# Summary of the method: as §1
# [15] = target: Man(a1-3)[Man(a1-6)]Man(a1-6)[Man(a1-2)Man(a1-3)]Man(b1-4)GlcNAc(b1-4)GlcNAc
# Summary of the method: as §1
# [16] = target: Man(a1-3)[Man(a1-6)]Man(a1-6)[Man(a1-3)]Man(b1-4)GlcNAc(b1-4)GlcNAc
# Summary of the method: as §1
# [17] = target: Neu5Ac(a2-3)Gal(b1-4)GlcNAc(b1-3)Gal(b1-3)GlcNAc
# Summary of the method: as §1
# [18] = target: Neu5Ac(a2-6)Gal(b1-4)GlcNAc6S
# Summary of the method: as §1
# [19] = target: Neu5Ac(a2-8)Neu5Ac(a2-3)Gal(b1-4)Glc
# Summary of the method: as §1
# [20] = target: Neu5Ac(a2-8)Neu5Ac(a2-8)Neu5Ac(a2-3)Gal(b1-4)Glc
# Summary of the method: as §1
binder,measurement,setting,value
B1,glycan array binding signal (z-score),Fuc(a1-2)Gal(b1-4)Glc6S,-0.514
same,glycan array binding signal (z-score),[1],1.5
same,glycan array binding signal (z-score),[2],-0.304
same,glycan array binding signal (z-score),[3],-0.508
same,glycan array binding signal (z-score),[4],-0.559
same,glycan array binding signal (z-score),Fuc(a1-3)GlcNAc,3.11
same,glycan array binding signal (z-score),Gal(b1-3)Gal(b1-4)GlcNAc,-0.562
same,glycan array binding signal (z-score),[5],-0.463
same,glycan array binding signal (z-score),[6],2.11
same,glycan array binding signal (z-score),[7],-0.498
same,glycan array binding signal (z-score),[8],-0.546
same,glycan array binding signal (z-score),Gal3S(b1-4)Glc6S,-0.317
same,glycan array binding signal (z-score),Gal3S6S(b1-4)GlcNAc6S,-0.189
same,glycan array binding signal (z-score),GlcA(b1-6)Gal,-0.463
same,glycan array binding signal (z-score),[9],3.08
same,glycan array binding signal (z-score),[10],1.72
same,glycan array binding signal (z-score),[11],3.11
same,glycan array binding signal (z-score),[12],3.13
same,glycan array binding signal (z-score),[13],2.16
same,glycan array binding signal (z-score),Kdn(a2-3)Gal(b1-3)GlcNAc,-0.504
same,glycan array binding signal (z-score),[14],2.61
same,glycan array binding signal (z-score),[15],3.01
same,glycan array binding signal (z-score),[16],3.27
same,glycan array binding signal (z-score),[17],-0.489
same,glycan array binding signal (z-score),[18],-0.319
same,glycan array binding signal (z-score),[19],-0.47
same,glycan array binding signal (z-score),[20],-0.49
